{
  "source": "PubChem BioAssay AID890",
  "about": "(National Center for Advancing Translational Sciences (NCATS), 2007)",
  "note": "Calls of active or inactive are those of the source. Calls come from the whole dose curve; as a rule, active = well fitted activation curve with a large enough effect; inactive = flat fitted curve, though single readings scatter.",
  "data": [
    {"test": "Confirmation Concentration-Response Assay for Epigenetic Modulators", "settings": "murine C127i cells, silenced GFP reporter derepression, imaging; series mostly up to 46 µM; GFP activation: at the top concentration", "outline": "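Murine c127i mammary cells carrying a silenced, stably integrated CMV-driven GFP reporter were exposed to compound for 30 hours at 37 C. After PBS washes, GFP-positive cells (20 to 120 um objects) were counted by laser-scanning microplate cytometry.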", "values": [
      {"smiles": "Cc1cc(C)n(-c2nc(N(C)C)nc(N(C)C)n2)n1", "GFP activation": "0.5% (inactive)"},
      {"smiles": "CCOCc1ccc(O)c2ncccc12", "Potency": "4.97 µM (active)"},
      {"smiles": "CCN(CC)c1ccc2cc(-c3nc4ccccc4[nH]3)c(=O)oc2c1", "Potency": "0.56 µM (active)"},
      {"smiles": "O=C(CSc1cccc2cccnc12)N1CCCC1", "Potency": "8.94 µM (active)"}
    ]}
  ]
}
